# BCLXL inh: blocks human Bcl-xL binding to Bim BH3 peptide; Q07817; AID 2129; inhibition, % at 10.9 µM; 0.7% of 320,000 active; GST-Bcl-xL / FITC-Bim BH3 peptide fluorescence polarization;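 active = inhibition above the mean of all tested compounds plus 3 SD, cutoff set per campaign, cut at about 30% in these data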;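 also: 0% = DMSO wells and 100% = unlabeled Bim-BH3 peptide competitor; inhibitors lower millipolarization by displacing the labeled peptide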
# Target sequence (Q07817 whole entry, looked up): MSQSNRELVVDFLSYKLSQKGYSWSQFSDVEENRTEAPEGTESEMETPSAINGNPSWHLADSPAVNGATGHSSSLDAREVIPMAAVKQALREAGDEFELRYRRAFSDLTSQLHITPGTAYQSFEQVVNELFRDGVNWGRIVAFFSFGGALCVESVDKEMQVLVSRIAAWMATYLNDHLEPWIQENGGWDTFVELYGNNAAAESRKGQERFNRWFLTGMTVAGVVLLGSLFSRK
# Mcl1-Bid inh: Mcl-1/Bid interaction inhibition | Q07820 | TR-FRET Mcl-1/Bid-Dy647 peptide binding, 1536-well | inhibition, % at 21.7 µM | 0.97% of 220,000 active;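 active = compounds that cut the binding signal by more than half at the single screening dose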;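 also: His-tagged Mcl-1 with europium anti-His antibody binding Bid BH3 peptide; 0% = Mcl-1 plus peptide wells and 100% = peptide-only wells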
# Target sequence (Q07820 whole entry, looked up): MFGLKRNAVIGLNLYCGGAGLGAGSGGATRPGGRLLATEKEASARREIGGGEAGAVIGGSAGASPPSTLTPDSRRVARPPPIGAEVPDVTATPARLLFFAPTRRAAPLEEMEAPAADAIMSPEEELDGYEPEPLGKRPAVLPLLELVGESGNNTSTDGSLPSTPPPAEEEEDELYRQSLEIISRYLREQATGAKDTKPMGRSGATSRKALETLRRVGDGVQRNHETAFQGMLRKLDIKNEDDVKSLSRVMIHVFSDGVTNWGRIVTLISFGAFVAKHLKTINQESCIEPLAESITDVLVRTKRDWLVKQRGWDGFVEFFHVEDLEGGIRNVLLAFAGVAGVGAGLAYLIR
# MCL1 BIM primary: inhibitors of human MCL1 binding to BIM-BH3 peptide; GST-MCL1 / FITC-Bim-BH3 fluorescence polarization; inhibition, % at 10.9 µM; 0.68% of 320,000 active; AID 2057;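 active = inhibition above the mean inhibition of all tested compounds plus 3 SD, set per campaign, cut at about 40% in these data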;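 also: 0% = DMSO wells and 100% = unlabeled Bim-BH3 peptide control; higher means more loss of mP so more displacement of Bim peptide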
# Mcl-1 Bim block: disrupts Bim peptide binding to human Mcl-1. inhibition, % at 10 µM. AID 1009. 0.1% of 190,000 active. Bead-based flow cytometry, Bim peptide-Mcl-1 binding. Q07820; in the data active = inhibition above about 40%;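 also: 0% = no compound tracer wells and 100% = peptide blocker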
# GLD-1 RNA inh: GLD-1-TGE RNA interaction inhibition (C. elegans); Q17339; purified GLD-1 + fluorescein TGE RNA, fluorescence polarization; inhibition, % at 5.96 µM; 0.44% of 320,000 active; AID 2280;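 active = percent inhibition above a per-plate cutoff, the plate mean of test compounds plus 3 SD, cut at about 30% in these data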;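 also: 0% = DMSO wells with GLD-1 and probe and 100% = wells lacking GLD-1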
# Mcl1-Noxa inh: Mcl-1/Noxa interaction inhibition; Q07820; TR-FRET Mcl-1/Noxa peptide binding, 2 h; inhibition, % at 21.7 µM; 1.5% of 220,000 active; AID 1022;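 active = compounds that cut the protein-peptide binding signal by more than 50% relative to plate controls in a single-dose test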;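 also: His-tagged Mcl-1 with rhodamine Noxa BH3 peptide and terbium anti-His antibody; 0% = Mcl-1 plus Noxa peptide wells and 100% = peptide-only wells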
# Numbers without * were called inactive; . = not tested or not shown. Compounds with a hit are over-represented: about 2.3% of the library has one in this group of screens.
SMILES,BCLXL inh,Mcl1-Bid inh,MCL1 BIM primary,Mcl-1 Bim block,GLD-1 RNA inh,Mcl1-Noxa inh
CN(C)c1ccc(/C=c2\sc3nc(-c4ccccc4)nn3c2=O)cc1,.,73*,.,-4,.,79*
Cc1ccc(S(=O)(=O)N2CCOCCOCCOCCOCCOCC2)cc1,9,.,-3,.,4,.
Cc1ccc(C)c(NC(=O)CSc2nnc(-c3ccco3)o2)c1,7,2,-2,0,-1,2
O=C(N/N=C/c1cc2cc3c(cc2nc1Cl)OCCO3)c1ccccc1O,-4,60*,-6,-51,1,71*
O=C(NC(=S)Nc1nc2ccc(F)cc2s1)c1ccco1,3,3,3,1,-3,14
CCN(CC1CCCO1)C(=O)CCc1nnc(CCc2ccc(OC)cc2)o1 (centres undefined),6,.,4,.,3,.
COc1ccc(CN2C(=O)/C(=C/c3ccc(-c4ccc(Cl)c(C(=O)O)c4)o3)SC2=S)cc1,.,99*,.,13,.,92*
Cc1ccc(N(C(=O)c2csnn2)C(C(=O)NC2CCCC2)c2ccncc2)c(C)c1 (centres undefined),1,.,3,.,4,.
O=C1NN(c2ccccc2)C(=O)/C1=C/c1ccc(Sc2cccc3ccccc23)o1,7,-41,13,-3,4,51*
O=S(=O)(c1ccc(NC(=S)NCc2cccnc2)cc1)N1CCCCC1,7,96*,3,.,5,20
Cc1ccccc1NC(=O)Cn1nnc(S(=O)(=O)c2ccc(C(C)(C)C)cc2)c1N,2,-12,-3,-4,0,-11
O=c1cc2c(=O)oc3cc(O)c(O)oc3c2c(O)c1O,.,-158,.,.,.,89*
Cc1cc(S(=O)(=O)N2CCN(c3ccccn3)CC2)c(C)cc1Cl,3,.,-7,.,6,.
O=c1[nH]c(CN2CCN(c3ccc(O)cc3)CC2)nc2scc(-c3ccc(Cl)cc3)c12,13,-55,9,11,3,66*
O=C(Nc1ccc(N2CCOCC2)cc1)Nc1ccc2nsnc2c1,4,-50,4,4,1,61*
COc1ccccc1NC(=O)NC(=O)c1ccccc1,2,.,-8,.,6,.
CCC(C)OC(=O)C1=C(C)NC2=C(C(=O)C(C(=O)OC)C(C)C2)C1c1ccc(N(C)C)cc1 (centres undefined),5,-34,2,0,6,60*
O=C(CCc1ccccc1)NNC(=O)Nc1ccc(F)c(Cl)c1,3,.,9,.,-8,.
O=C(c1ccc(OC2CCN(C/C=C/c3ccc(F)cc3)CC2)cc1)N1CCCC1,7,.,-1,.,3,.
CN(Cc1cc(-c2ccccc2)on1)C(=O)c1cc(COc2c(F)cccc2F)on1,9,-1,0,1,5,6
O=c1c([N+](=O)[O-])c(O)c2cccc3c2n1CCC3,10,.,6,.,-3,.
CCNC(=O)C(=O)NCC1CCCN1S(=O)(=O)c1cccs1 (centres undefined),-7,.,-143,.,-18,.
COCCN1C(=O)/C(=C/c2ccc(Oc3ccc([N+](=O)[O-])cn3)c(OC)c2)SC1=Nc1ccccc1,5,-15,6,18,-1,-17
Cc1occc1C(=O)NNC(=S)NCc1ccc(Cl)cc1,5,-28,10,-1,10,13
S=c1[nH]nc(-c2cccc(Cl)c2)n1/N=C/c1ccc(-c2ccccc2Br)o1,-18,46,-7,.,-8,72*
SMILES,BCLXL inh,Mcl1-Bid inh,MCL1 BIM primary,Mcl-1 Bim block,GLD-1 RNA inh,Mcl1-Noxa inh
COc1cccc(C(=O)Oc2c(CN3CCOCC3)cc(Cl)c3cccnc23)c1,7,-41,11,-2,1,-19
O=C(CC(=O)Nc1cccc(Cl)c1Cl)Nc1cccc(Cl)c1Cl,1,.,-2,.,-10,.
O=c1oc2ccccc2c(O)c1/C=C1\C=Nc2ccccc21,-8,-53,-26,0,-19,78*
COC(=O)N/N=C/c1cc(N=Nc2ccccc2Cl)ccc1O,-2,7,2,.,1,88*
CC1Cc2cc(S(=O)(=O)N3CCC(C(=O)NCc4ccco4)CC3)ccc2N1C(=O)C1CCC1 (centres undefined),2,.,1,.,4,.
COc1ccc(C2(C)NC(=O)N(CC(=O)NCCC3=CCCCC3)C2=O)cc1OC (centres undefined),-6,84*,-21,-1,1,6
O=C(N/N=C/c1ccco1)c1cccc(N2Cc3ccccc3C2)c1,10,-7,20,0,6,75*
O=C(/C=C/c1ccc(O)c(O)c1)c1ccc(S(=O)(=O)N2CCCCCC2)cc1,1,-44,21,-2,11,65*
O=c1c(-c2ccco2)[n+]([O-])c2ccccc2n1OCc1ccccc1,30*,-12,16,2,38*,26
O=C1CC(c2ccccc2)c2ccccc21 (centres undefined),2,0,-1,-2,5,12
Cc1ccc(-c2cc(C(=O)NC3=NCCS3)c3cc(Br)ccc3n2)o1,13,51*,24,8,-1,102*
COc1ccc(N2CCN(C(=O)c3ccc4c(c3)OCO4)CC2)cc1,2,86*,0,-2,1,-6
COCCN(CC(=O)Nc1cccc(C)c1C)C(=O)C1(c2ccc(Cl)cc2)CCC1,.,.,.,.,3,.
CCCCNC(=O)CSc1ccc(S(=O)(=O)N2CCOCC2)cn1,2,.,-1,.,-1,.
CCN(CC)c1ccc(NC(=O)Cn2ncc3c(C)n(Cc4ccccc4F)c(C)c3c2=O)c(C)c1,1,65*,-13,3,-6,64*
COCCn1nnnc1C(c1cccs1)N1CCN2CCCC2C1 (centres undefined),8,9,7,0,-4,21
COc1ccccc1OC(=O)Nc1ccc(Cl)cc1,48*,.,47*,.,11,.
CC(=O)c1ccc2c(c1)C1C=CCC1C(c1ccncc1)N2 (centres undefined),16,-37,17,6,3,51*
Cc1onc(-c2ccccc2)c1C1=N/C(=C\c2ccccc2F)C(=O)O1,4,-9,3,-4,2,-10
C=CCOC(=O)C1=C(C)N=c2s/c(=C3\C(=O)N(CC(=O)O)c4ccccc43)c(=O)n2C1c1ccc(OC)cc1 (centres undefined),20,3,16,.,1,81*
Cc1cnc(CNC(=O)CC2C(=O)NCCN2Cc2ccccc2C(F)(F)F)cn1 (centres undefined),35*,.,37,.,27,.
O=C(Nc1cccc(S(=O)(=O)N2CCOCC2)c1)c1ccccc1[N+](=O)[O-],-7,.,-7,.,-1,.
CS(=O)(=O)c1ccc(C(=O)Nc2ccc(N3CCCC3)cc2)c(Cl)c1,1,-32,2,-1,-2,67*
O=C(COC(=O)c1ccccc1Br)NCCC1=CCCCC1,11,-25,8,1,4,18
CC1(c2nnc(Cc3ccccc3)o2)CC(c2ccncc2)=NO1 (centres undefined),7,.,4,.,-3,.
O=C(NNc1c2ccccc2nc2ccccc12)c1ccc(Cl)cc1,3,.,8,.,-11,.
COc1ccc2[nH]c(=O)c(CNC3CCCCC3)cc2c1,3,70*,-2,-2,5,4
